In the supplement of paper PMC10849652:
Targets with a hit are over-represented here; the source holds about 8,800 in all. About 0.5% of all pairs of compound and target were hits.

Assays:
Assay in all cases: log2 fold change, soluble protein after heating vs DMSO (PISA); higher = thermal stabilisation; K562 lysate, 10 uM; active = over 0.2 and 3.5 SD of the protein, either way, in both replicates (recomputed)
alvocidib = compound: CN1CC[C@H](c2c(O)cc(O)c3c(=O)cc(-c4ccccc4Cl)oc23)[C@H](O)C1 [alvocidib]
In short: (§1)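 Following dounce homogenisation of K562 pellets in PBS pH 7.4 with 1 mM MgCl2, crude extract at 1 mg/mL protein was incubated for 30 min with 10 μM compound. Aliquots were then heated for 3 min over 48°C-58°C and pooled, NP-40 was added to 0.5% at 4°C, and soluble protein was recovered as the supernatant at 21,000xg for 90 min. Channel-sum-equalised TMTpro 16plex LC-MS/MS quantified this protein. Each value, from duplicates, is a log-two fold change in thermal stability relative to solvent controls.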

Tubastatin A = compound: CN1CCc2c(c3ccccc3n2Cc2ccc(C(=O)NO)cc2)C1 [Tubastatin A]
In short: as §1

[1] = compound: CNC(=O)C1=CC=CC=C1NC2=NC(=NC=C2Cl)NC3=C(C=C(C=C3)N4CCOCC4)OC
In short: as §1

defactinib = compound: CNC(=O)c1ccc(Nc2ncc(C(F)(F)F)c(NCc3nccnc3N(C)S(C)(=O)=O)n2)cc1 [defactinib]
In short: as §1

[2] = compound: CNc1nc(-c2ccc3c(N)n[nH]c3c2)cc(N2C[C@@H](C(=O)NC3CCCCC3)CC[C@H]2C)n1
In short: as §1

encorafenib = compound: COC(=O)N[C@@H](C)CNc1nccc(-c2cn(C(C)C)nc2-c2cc(Cl)cc(NS(C)(=O)=O)c2F)n1 [encorafenib]
In short: as §1

[3] = compound: COC(=O)[C@H](CCSC)NC(=O)C1=C(C=C(C=C1)NC[C@H](CS)N)C2=CC=CC=C2
In short: as §1

alisertib = compound: COc1cc(Nc2ncc3c(n2)-c2ccc(Cl)cc2C(c2c(F)cccc2OC)=NC3)ccc1C(=O)O [alisertib]
In short: as §1

[4] = compound: COc1cc2nc(-c3cc(F)ccc3O)nc(N[C@@H]3CNC[C@H]3C(C)(C)O)c2cc1OC
In short: as §1

gefitinib = compound: COc1cc2ncnc(Nc3ccc(F)c(Cl)c3)c2cc1OCCCN1CCOCC1 [gefitinib]
In short: as §1

lapatinib = compound: CS(=O)(=O)CCNCc1ccc(-c2ccc3ncnc(Nc4ccc(OCc5cccc(F)c5)c(Cl)c4)c3c2)o1 [lapatinib]
In short: as §1

pictilisib = compound: CS(=O)(=O)N1CCN(Cc2cc3nc(-c4cccc5[nH]ncc45)nc(N4CCOCC4)c3s2)CC1 [pictilisib]
In short: as §1

crizotinib = compound: C[C@@H](Oc1cc(-c2cnn(C3CCNCC3)c2)cnc1N)c1c(Cl)ccc(F)c1Cl [crizotinib]
In short: as §1

[5] = compound: C[C@H](C1=CC=C(C=C1)C(=O)NC2=C3C=CNC3=NC=C2)N
In short: as §1

duvelisib = compound: C[C@H](Nc1ncnc2nc[nH]c12)c1cc2cccc(Cl)c2c(=O)n1-c1ccccc1 [duvelisib]
In short: as §1

gandotinib = compound: Cc1cc(Nc2cc(CN3CCOCC3)c3nc(C)c(Cc4ccc(Cl)cc4F)n3n2)n[nH]1 [gandotinib]
In short: as §1

tozasertib = compound: Cc1cc(Nc2cc(N3CCN(C)CC3)nc(Sc3ccc(NC(=O)C4CC4)cc3)n2)n[nH]1 [tozasertib]
In short: as §1

doramapimod = compound: Cc1ccc(-n2nc(C(C)(C)C)cc2NC(=O)Nc2ccc(OCCN3CCOCC3)c3ccccc23)cc1 [doramapimod]
In short: as §1

bafetinib = compound: Cc1ccc(NC(=O)c2ccc(CN3CC[C@H](N(C)C)C3)c(C(F)(F)F)c2)cc1Nc1nccc(-c2cncnc2)n1 [bafetinib]
In short: as §1

[6] = compound: Cc1cccc(CC(=O)N2CCc3c2ccc(-c2cn(C)c4ncnc(N)c24)c3F)n1
In short: as §1

Measured: log2 fold change

PCYT1B (UniProt Q9Y5K3)
Chain of UniProt Q9Y5K3 (Q9Y5K3 whole entry, looked up): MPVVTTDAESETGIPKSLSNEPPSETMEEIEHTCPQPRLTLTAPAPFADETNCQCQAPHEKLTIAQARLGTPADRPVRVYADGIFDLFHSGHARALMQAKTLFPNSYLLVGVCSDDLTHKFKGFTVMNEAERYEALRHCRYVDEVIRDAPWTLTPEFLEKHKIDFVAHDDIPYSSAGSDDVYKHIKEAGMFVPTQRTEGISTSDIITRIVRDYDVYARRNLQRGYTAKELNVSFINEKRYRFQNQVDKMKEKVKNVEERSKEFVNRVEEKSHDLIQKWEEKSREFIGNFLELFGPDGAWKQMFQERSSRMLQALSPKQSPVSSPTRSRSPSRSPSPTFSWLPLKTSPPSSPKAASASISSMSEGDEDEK
inactive: alvocidib -0.007 | Tubastatin A -0.023 | [1] 0.033 | defactinib 0.01 | [2] 0.086 | encorafenib 0.047 | [3] -0.025 | alisertib 0.033 | [4] -0.02 | gefitinib 0.033 | lapatinib 0.008 | pictilisib 0.004 | crizotinib 0.025 | [5] -0.044 | duvelisib -0.007 | gandotinib 0.193 | tozasertib 0.008 | doramapimod -0.003 | bafetinib -0.127
active: [6] 0.239

PIK3CG (UniProt P48736)
Chain of UniProt P48736 (P48736 whole entry, looked up): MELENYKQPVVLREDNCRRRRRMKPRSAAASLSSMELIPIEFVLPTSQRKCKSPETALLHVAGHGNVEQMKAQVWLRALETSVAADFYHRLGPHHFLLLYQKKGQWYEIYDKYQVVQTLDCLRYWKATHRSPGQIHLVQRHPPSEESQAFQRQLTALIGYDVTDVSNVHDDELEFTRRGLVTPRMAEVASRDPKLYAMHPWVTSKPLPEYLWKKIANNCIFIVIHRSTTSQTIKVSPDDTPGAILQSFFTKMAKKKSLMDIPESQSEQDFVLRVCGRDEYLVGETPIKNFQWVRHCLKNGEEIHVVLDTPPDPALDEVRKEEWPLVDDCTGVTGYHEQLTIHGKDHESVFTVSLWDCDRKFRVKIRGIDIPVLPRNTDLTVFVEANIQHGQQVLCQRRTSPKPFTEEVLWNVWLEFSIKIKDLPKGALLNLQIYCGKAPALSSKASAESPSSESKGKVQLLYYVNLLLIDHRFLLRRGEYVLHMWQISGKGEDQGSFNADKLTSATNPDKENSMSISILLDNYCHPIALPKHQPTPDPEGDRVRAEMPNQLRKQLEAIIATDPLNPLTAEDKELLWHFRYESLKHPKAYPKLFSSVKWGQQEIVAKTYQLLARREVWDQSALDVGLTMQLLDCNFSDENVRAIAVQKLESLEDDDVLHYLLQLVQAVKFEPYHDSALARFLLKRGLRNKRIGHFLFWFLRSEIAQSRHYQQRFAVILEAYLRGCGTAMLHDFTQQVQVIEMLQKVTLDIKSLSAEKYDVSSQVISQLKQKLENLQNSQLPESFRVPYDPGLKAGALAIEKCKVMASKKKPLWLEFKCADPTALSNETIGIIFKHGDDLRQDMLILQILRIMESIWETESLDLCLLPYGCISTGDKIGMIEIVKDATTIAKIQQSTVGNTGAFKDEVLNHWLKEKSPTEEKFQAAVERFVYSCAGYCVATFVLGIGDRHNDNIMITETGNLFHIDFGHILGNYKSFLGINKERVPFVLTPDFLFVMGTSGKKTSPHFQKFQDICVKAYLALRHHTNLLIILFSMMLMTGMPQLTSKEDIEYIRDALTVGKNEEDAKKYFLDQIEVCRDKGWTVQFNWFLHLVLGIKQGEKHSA
inactive: alvocidib -0.033 | Tubastatin A -0.044 | [1] 0.04 | defactinib 0.009 | [2] -0.015 | encorafenib 0.046 | [3] 0.041 | alisertib 0.001 | crizotinib -0.128 | [5] -0.158 | duvelisib 0.183 | gandotinib 0.14 | tozasertib -0.038 | doramapimod 0.04 | bafetinib -0.111 | [6] 0.075

POLR2F (UniProt P61218)
active: [5] 1.12
inactive: alvocidib 0.272 | Tubastatin A -0.07 | [1] 0.031 | defactinib 0.085 | [2] 0.2 | encorafenib -0.036 | [3] -0.02 | alisertib 0.065 | [4] 0.003 | gefitinib -0.097 | lapatinib 0.036 | pictilisib -0.062 | crizotinib -0.024 | duvelisib -0.018 | gandotinib -0.166 | tozasertib 0.156 | doramapimod 0.025 | bafetinib -0.076 | [6] -0.189

PRKAR2A (UniProt P13861)
Chain of UniProt P13861 (P13861 whole entry, looked up): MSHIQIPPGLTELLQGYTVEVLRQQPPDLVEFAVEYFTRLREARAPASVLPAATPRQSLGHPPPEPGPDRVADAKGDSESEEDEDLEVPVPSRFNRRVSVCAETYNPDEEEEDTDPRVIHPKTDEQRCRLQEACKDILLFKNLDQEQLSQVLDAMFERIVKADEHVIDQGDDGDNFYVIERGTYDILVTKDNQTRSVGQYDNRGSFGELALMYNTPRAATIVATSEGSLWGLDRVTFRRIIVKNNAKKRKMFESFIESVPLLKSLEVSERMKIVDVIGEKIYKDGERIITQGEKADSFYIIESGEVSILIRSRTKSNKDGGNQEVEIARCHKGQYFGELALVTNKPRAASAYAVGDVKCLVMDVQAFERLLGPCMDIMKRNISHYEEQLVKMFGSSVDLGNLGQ
active: gandotinib -0.232
inactive: alvocidib -0.028 | Tubastatin A -0.019 | [1] -0.176 | defactinib -0.085 | [2] -0.017 | encorafenib 0.037 | [3] 0.142 | alisertib 0.002 | [4] -0.062 | gefitinib 0.024 | lapatinib 0.036 | pictilisib -0.094 | crizotinib 0.013 | [5] 0.006 | duvelisib -0.025 | tozasertib 0.015 | doramapimod 0.036 | bafetinib -0.026 | [6] 0.031

PRKAB2 (UniProt O43741)
Chain of UniProt O43741 (O43741 whole entry, looked up): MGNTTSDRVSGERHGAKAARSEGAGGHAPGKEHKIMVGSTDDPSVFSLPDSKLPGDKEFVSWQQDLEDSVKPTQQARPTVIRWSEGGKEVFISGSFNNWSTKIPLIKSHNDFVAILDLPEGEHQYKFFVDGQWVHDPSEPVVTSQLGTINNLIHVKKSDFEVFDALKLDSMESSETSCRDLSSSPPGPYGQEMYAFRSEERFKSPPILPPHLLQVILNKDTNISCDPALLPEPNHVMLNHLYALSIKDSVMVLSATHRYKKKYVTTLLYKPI
inactive: alvocidib -0.122 | Tubastatin A -0.016 | [1] 0.286 | defactinib 0.057 | [2] 0.062 | encorafenib -0.04 | [3] -0.09 | alisertib -0.062 | [4] 0.058 | gefitinib -0.126 | lapatinib -0.029 | pictilisib 0.09 | crizotinib -0.013 | duvelisib 0.019 | gandotinib 0.25 | tozasertib 0.111 | doramapimod 0.039 | bafetinib 0.052 | [6] 0.142
active: [5] -0.698

PI4KB (UniProt Q9UBF8)
Chain of UniProt Q9UBF8 (Q9UBF8 whole entry, looked up): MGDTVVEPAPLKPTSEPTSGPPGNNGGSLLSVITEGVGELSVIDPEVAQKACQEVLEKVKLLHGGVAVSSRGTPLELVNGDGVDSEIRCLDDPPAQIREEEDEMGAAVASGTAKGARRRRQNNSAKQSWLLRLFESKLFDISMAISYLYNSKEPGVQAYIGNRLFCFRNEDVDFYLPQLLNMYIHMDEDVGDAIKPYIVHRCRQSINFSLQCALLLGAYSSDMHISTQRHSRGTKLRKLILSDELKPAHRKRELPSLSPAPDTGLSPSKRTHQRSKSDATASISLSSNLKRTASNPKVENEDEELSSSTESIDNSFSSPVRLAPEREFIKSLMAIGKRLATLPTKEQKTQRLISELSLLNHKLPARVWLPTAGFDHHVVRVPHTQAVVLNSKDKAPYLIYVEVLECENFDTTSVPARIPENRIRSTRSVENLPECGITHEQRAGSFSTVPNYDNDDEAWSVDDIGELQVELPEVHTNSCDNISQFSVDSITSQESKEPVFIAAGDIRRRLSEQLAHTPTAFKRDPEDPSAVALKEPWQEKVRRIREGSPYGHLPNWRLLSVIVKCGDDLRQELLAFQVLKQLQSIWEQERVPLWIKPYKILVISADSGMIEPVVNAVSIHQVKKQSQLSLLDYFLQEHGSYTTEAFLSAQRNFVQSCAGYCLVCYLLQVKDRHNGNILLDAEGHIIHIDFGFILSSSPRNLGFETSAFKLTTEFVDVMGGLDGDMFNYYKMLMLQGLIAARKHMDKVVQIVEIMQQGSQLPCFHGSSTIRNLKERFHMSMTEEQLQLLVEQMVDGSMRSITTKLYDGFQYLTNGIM
inactive: alvocidib 0.005 | Tubastatin A -0.032 | [1] 0.228 | defactinib 0.094 | [2] 0.056 | encorafenib 0.081 | [3] -0.069 | alisertib -0.001 | [4] -0.097 | gefitinib 0 | lapatinib 0.02 | pictilisib 0.031 | crizotinib -0.011 | [5] -0.01 | duvelisib 0.005 | gandotinib 0.011 | tozasertib -0.02 | doramapimod 0.055 | bafetinib -0.073 | [6] 0.014

PRIM1 (UniProt P49642)
Chain of UniProt P49642 (P49642 whole entry, looked up): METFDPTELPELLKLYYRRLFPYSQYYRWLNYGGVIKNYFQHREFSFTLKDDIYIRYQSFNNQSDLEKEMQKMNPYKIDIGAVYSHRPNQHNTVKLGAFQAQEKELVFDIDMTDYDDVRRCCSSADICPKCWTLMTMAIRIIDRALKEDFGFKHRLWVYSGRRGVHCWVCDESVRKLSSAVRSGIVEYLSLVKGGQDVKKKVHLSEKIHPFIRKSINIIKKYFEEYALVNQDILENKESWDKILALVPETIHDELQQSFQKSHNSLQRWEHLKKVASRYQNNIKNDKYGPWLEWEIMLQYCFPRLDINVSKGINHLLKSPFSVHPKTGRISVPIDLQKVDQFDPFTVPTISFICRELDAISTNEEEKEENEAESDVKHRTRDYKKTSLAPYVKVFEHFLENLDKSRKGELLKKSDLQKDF
inactive: alvocidib 0 | Tubastatin A -0.11 | [1] 0.023 | defactinib -0.012 | [2] 0.033 | encorafenib 0.052 | [3] 0.041 | alisertib -0.054 | [4] -0.019 | gefitinib -0.008 | lapatinib -0.02 | pictilisib 0.023 | crizotinib -0.064 | [5] 0.024 | duvelisib 0.004 | gandotinib -0.099 | tozasertib 0.027 | doramapimod -0.022 | bafetinib -0.077 | [6] 0.007

PIM1 isoform 2 (UniProt P11309)
Chain of UniProt P11309 (P11309 whole entry, looked up): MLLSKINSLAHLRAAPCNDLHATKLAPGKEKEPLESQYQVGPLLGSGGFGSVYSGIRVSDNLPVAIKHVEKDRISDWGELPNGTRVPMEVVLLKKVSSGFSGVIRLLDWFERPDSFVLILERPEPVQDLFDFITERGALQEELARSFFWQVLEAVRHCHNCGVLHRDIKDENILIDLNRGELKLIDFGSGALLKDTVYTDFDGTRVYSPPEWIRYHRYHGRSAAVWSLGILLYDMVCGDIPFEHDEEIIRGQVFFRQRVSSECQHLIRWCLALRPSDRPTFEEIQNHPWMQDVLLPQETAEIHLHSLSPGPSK
inactive: alvocidib 0.217 | Tubastatin A -0.204 | [1] 0.052 | defactinib 0.035 | [2] -0.152 | encorafenib -0.007 | [3] 0.038 | alisertib -0.017 | gefitinib 0.003 | pictilisib 0.084 | crizotinib -0.107 | [5] 0.096 | duvelisib 0.081 | gandotinib -0.121 | tozasertib 0.046 | doramapimod -0.012 | bafetinib -0.043 | [6] -0.025
